Measured values: PubChem BioAssay (NCATS)
Results filed as inconclusive are left out. Entries that show only a call come without a potency. A number with no mark means an inactive call. Activity calls are given as the source filed them. The call rests on the fitted dose curve; in most records, active means well fitted inhibition curve with a large enough effect; inconclusive means small, poorly fitted or top-dose-only effect; inactive means flat fitted curve, though single readings scatter. *1 amine or outer side, *2 acyl side, *3 side chain or, on linkers, in order; H or OH if unused. Where a SMILES comes first, the peptide text is derived from it. [ ]: non-standard residue; d: D form. X4 = CC(C)=CCc1cc(C(O)C(N[*:1])C(=O)[*:2])ccc1O

Assay: P-glycoprotein substrates identified in KB-8-5-11 adenocarcinoma cell line, qHTS therapeutic library screen (AID 1346987); further: nearly all actives have a fitted effect of over 65% in size
Conditions: KB-8-5-11 (P-gp overexpressing) viability, CellTiter-Glo, 72 h; series mostly up to 44.5 µM
Procedure, shortened: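 In this qHTS, P-gp-rich KB-8-5-11 cells received library compounds across a concentration range. Viability was quantified by luminescence after 72 h at 37 degree C.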
Potency means the concentration at half of the fitted maximal effect.

SMILES	Potency	activity change, negative = cytotoxicity
O=C1NC(Cc2ccccc2)C(=O)N2CCCC12 (stereo not drawn)	inactive	–
CC[C@]12C=CCN3CC[C@@]4(c5cc([C@@]6(C(=O)OC)C[C@H]7C[C@@H](C(C)(F)F)CN(Cc8c6[nH]c6ccccc86)C7)c(OC)cc5N(C)[C@H]4[C@@](O)(C(=O)OC)[C@@H]1OC(C)=O)[C@@H]32	5.44 µM (active)	–
O=C(CCCCN1CCOCC1)Nc1ccc(-c2cccnc2)cc1	inactive	–
CC(C)N(CCCCOCC(=O)NS(C)(=O)=O)c1cnc(-c2ccccc2)c(-c2ccccc2)n1	inactive	–
CC(C)c1ccc2c(c1)C(=O)CC1[C@@](C)(C(=O)O)CCC[C@]21C (stereo partly drawn)	inactive	–
C[C@@H]1C(=O)O[C@H]2[C@H](O)C34[C@H]5C[C@@H](C(C)(C)C)C36[C@@H](OC(=O)[C@@H]6O)O[C@@]4(C(=O)O5)[C@@]12O (stereo partly drawn)	inactive	–
O=C(O)C(O[C@@H]1O[C@H](CO[C@@H]2O[C@H](CO)[C@@H](O)[C@H](O)[C@H]2O)[C@@H](O)[C@H](O)[C@H]1O)c1ccccc1 (stereo partly drawn)	inactive	–
CC(=O)O[C@H]1C[C@@]2(C)[C@@H](CC[C@H]3[C@@]4(C)C=CC(=O)[C@@H](C)[C@@H]4[C@H](O)C(=O)[C@@]32C)/C1=C(/CCC=C(C)C)C(=O)O	inactive	–
O=C(/C=C\n1cnc(-c2cc(C(F)(F)F)cc(C(F)(F)F)c2)n1)N1CC(F)(F)C1	0.461 µM (active)	–
Cc1cc(C)nc(NS(=O)(=O)c2ccc(NC(=S)NC(=O)COc3ccc(Br)cc3Cl)cc2)n1	inactive	–
C/C(=C\CC[C@@H](C)[C@H]1CC(O)[C@@]2(C)C3CC[C@H]4C(C)(C)[C@@H](OC5OCC(O)C(O)C5OC5OC(CO)C(O)C(O)C5O)CC[C@@]45C[C@@]35CC(O)[C@]12C)C(=O)O (stereo partly drawn)	inactive	–
CC(O)/C=C/C1(O)C(C)C(O[C@@H]2O[C@H](CO)[C@@H](O)[C@H](O)[C@H]2O)C(O)CC1(C)C (stereo partly drawn)	inactive	–
CC(=O)O[C@@](C)(C(=O)/C=C/C(C)(C)O)[C@H]1[C@H](O)C[C@@]2(C)[C@@H]3CC=C4[C@@H](C=C(O)C(=O)C4(C)C)[C@]3(C)C(=O)C[C@]12C	0.796 µM (active)	–
CCCCc1nc2cc(/C=C/C(=O)NO)ccc2n1CCN(CC)CC	3.26 µM (active)	–
CC(C)(C(=O)NCC(F)(F)C(F)(F)F)C(=O)NC1C(=O)Nc2ccccc2-c2ccccc21 (stereo not drawn)	4.61 µM (active)	–
Cc1nc([C@](C)(O)CO)sc1-c1cnc(N)c(O[C@H](C)c2cc(F)ccc2-n2nccn2)c1	11.6 µM (active)	–
CC(C)CCC1(O)C(=O)C(C)(C)C(O[C@@H]2O[C@H](CO)[C@@H](O)[C@H](O)[C@H]2O)C(C)(C)C1O (stereo partly drawn)	inactive	–
O=C1N=C(N2CCOCC2)CN1c1ccc(Cl)cc1	inactive	–
C/C=C/C(O)C1OC(=O)CC1Nc1ccc(C(=O)O)cc1 (stereo not drawn)	inactive	–

SMILES	Potency	activity change, negative = cytotoxicity
O=C(O)c1cc(I)ccc1NC(=O)[C@H](Cc1ccccc1)NCc1ccccc1	inactive	–
CCc1ccc(Cc2ccc3c(c2)[C@]2(OC3)O[C@H](CO)[C@@H](O)[C@H](O)[C@H]2O)cc1	inactive	–
C=CC(C)(O)CC[C@H]1C(=C)CCC2[C@](C)(C(=O)O)CCC[C@@]21C (stereo partly drawn)	inactive	–
C[C@@]12CC[C@@H]3[C@@](CC[C@H]4[C@@]3(C)CCC[C@@]4(C)C(=O)O)(CC1=O)C2	inactive	–
CC(C)c1c2cc(-c3ccnc(NC4CCC(NC5CCOCC5)CC4)n3)ccc2nn1C (stereo not drawn)	1.84 µM (active)	–
CC(C)=CCc1cc(C(O)C2NC(=O)CNC(=O)C(Cc3c[nH]c4ccccc34)NC(=O)C3CCCN3C(=O)CNC(=O)C(C(C)C)NC(=O)CNC2=O)ccc1O (stereo not drawn) (cyclo(G[X4]GVGPW); configuration not given here)	–	-0.495% [at 9.29 µM]
CC(=O)O[C@H]1CC[C@H](C)[C@@]2(C)[C@H](OC(C)=O)c3c(C)coc3C(=O)[C@H]12	inactive	–
CC(C)=CCC/C(C)=C/CC/C(C)=C/COC1OC(COC2OCC(OC3OCC(O)C(O)C3O)C(O)C2O)C(O)C(OC2OC(C)C(OC3OC(C)C(OC4OCC(OC5OC(C)C(O)C(O)C5O)C(O)C4O)C(O)C3O)C(O)C2O)C1O (stereo not drawn)	–	7.18% [at 9.29 µM]
C[C@@H]1O[C@@H](O[C@@H]2[C@@H](O)[C@@H](O[C@]3(CO)O[C@H](CO)[C@@H](O)[C@@H]3OC(=O)/C=C/c3ccc(O)cc3)O[C@H](CO)[C@H]2OC(=O)/C=C/c2ccc(O)cc2)[C@H](O)[C@H](O)[C@H]1O[C@@H]1O[C@@H](C)[C@H](O[C@@H]2OC[C@](O)(CO)[C@H]2O)[C@@H](O)[C@H]1O	–	9.01% [at 9.29 µM]
COc1c2ccoc2cc2oc(CO[C@@H]3O[C@H](CO)[C@@H](O)[C@H](O)[C@H]3O)cc(=O)c12	inactive	–
Cc1ncc(CCCN(C)C)cc1Nc1ncc2c(n1)-c1ccc(C(F)(F)F)cc1NC(=S)C2	0.0651 µM (active)	–
COC(=O)C1(C)c2[nH]c3ccccc3c2CCN1C(=O)CCl (stereo not drawn)	10.3 µM (active)	–
C=C1CC[C@H]2[C@@](C)(CCC(O)[C@@]2(C)CO)[C@@H]1CCC1=CCOC1=O (stereo partly drawn)	inactive	–
O=C(O)c1ccc(OC2OC(CO)C(O)C(O)C2O)cc1 (stereo not drawn)	inactive	–
C[C@@H]1CC[C@]2(C(=O)O[C@@H]3O[C@H](CO)[C@@H](O)[C@H](O)[C@H]3O)CC[C@]3(C)C(=CCC4[C@@]5(C)C[C@@H](O)[C@H](O)[C@](C)(C(=O)O)C5CC[C@]43C)[C@@H]2[C@]1(C)O (stereo partly drawn)	inactive	–
CC(=O)OC12COC1CC(O)C1(C)C(=O)C(O)C3=C(C)C(OC(=O)C(O)C(NC(=O)OC(C)(C)C)c4ccccc4)CC(O)(C(OC(=O)c4ccccc4)C21)C3(C)C (stereo not drawn)	0.164 µM (active)	–
CN(C)CCn1cc(S(=O)(=O)c2cccc(F)c2)c2cccnc21	inactive	–
CN1c2ccccc2C(=O)N2CCC3c4ccccc4NC3C21 (stereo not drawn)	2.02 µM (active)	–
COc1cc(N)c(Cl)cc1C(=O)NC[C@@H]1CCN2CCC[C@@H]12	inactive	–
